The text below walks through data of PubChem BioAssay (EPA / NIEHS).

SMILES strings stand for the structures. Active and inactive are the calls of the source. How the source made its calls: active means hit-call score of the fitted dose curve at least 0.9, where 1 is the maximum; inactive means score below 0.9.

What is called AC50 is the midpoint of the concentration-response curve, whichever way the signal moves.

Holding throughout (conditions): mRNA level, 48 h; actives raise or lower the signal
Read-out in assay [1]: Cyclin Dependent Kinase Inhibitor 1A (CDKN1A), CDKN1A (gene 1026)
Nature of the assay: LTEA_HepaRG_CDKN1A: Life Technologies and Expression Analysis (LTEA) Assay for Cyclin Dependent Kinase Inhibitor 1A (CDKN1A) using HepaRG (AID 2283450). In outline: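 Differentiated HepaRG cells in serum-free induction medium, exposed 48 h in duplicate to eight half-log concentrations up to 100 uM in 0.5% DMSO. mRNA measured by TaqMan qRT-PCR, normalized to ACTB, GAPDH, POLR2A; bidirectional fit versus DMSO.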

Read-out in assay [2]: Cyclin D1 (CCND1), CCND1 (gene 595)
Nature of the assay: LTEA_HepaRG_CCND1: Life Technologies and Expression Analysis (LTEA) Assay for Cyclin D1 (CCND1) using HepaRG (AID 2283451). In outline: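 Differentiated HepaRG cells exposed 48 h in serum-free induction medium to eight half-log concentrations from 100 uM top, 0.5% DMSO, duplicates. CCND1 mRNA measured by Fluidigm TaqMan qRT-PCR, normalised to ACTB, GAPDH, POLR2A; bidirectional fit.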

Read-out in assay [3]: flavin-containing dimethylaniline monooxygenases 3 (FMO3), FMO3 (gene 2328)
Nature of the assay: LTEA_HepaRG_FMO3: Life Technologies and Expression Analysis (LTEA) Assay for flavin-containing dimethylaniline monooxygenases 3 (FMO3) using HepaRG (AID 2283453). The gist of the method:
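HepaRG, 48 h exposure, 8-pt half-log series from 100 uM, 0.5% DMSO vehicle, duplicates; FMO3 transcript by Fluidigm TaqMan qRT-PCR, housekeeping-normalized; gain/loss fit vs DMSO.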

Read-out in assay [4]: Cytochrome P450 (CYP1A1), CYP1A1 (gene 1543)
Briefly: LTEA_HepaRG_CYP1A1: Life Technologies and Expression Analysis (LTEA) Assay for Cytochrome P450 (CYP1A1) using HepaRG (AID 2283454). The gist of the method:
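Differentiated human HepaRG cells, after 48 h plating, exposed in duplicate for 48 h in serum-free induction medium to 8 half-log concentrations up to 100 uM in 0.5% DMSO. CYP1A1 mRNA by qRT-PCR, normalized to ACTB/GAPDH/POLR2A; bidirectional fit versus DMSO.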

Read-out in assay [5]: CFLAR gene, CFLAR (gene 8837)
Briefly: LTEA_HepaRG_CFLAR: Life Technologies and Expression Analysis (LTEA) Assay for CFLAR gene using HepaRG (AID 2283455). In outline:
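HepaRG cells were plated for 48 h, switched to serum-free induction medium, then exposed in duplicate for 48 h to 8 concentrations (top 100 uM, half-log steps, 0.5% DMSO). CFLAR mRNA was measured by qRT-PCR, normalized to ACTB, GAPDH and POLR2A.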

Read-out in assay [6]: Forkhead box O1 (FOXO1), FOXO1 (gene 2308)
Briefly: LTEA_HepaRG_FOXO1: Life Technologies and Expression Analysis (LTEA) Assay for Forkhead box O1 (FOXO1) using HepaRG (AID 2283456). In outline: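 Differentiated human HepaRG cells in serum-free induction medium were exposed in duplicate for 48 h to eight half-log concentrations (top 100 uM, 0.5% DMSO). FOXO1 mRNA was measured by TaqMan qRT-PCR, normalised to ACTB, GAPDH and POLR2A, and fitted bidirectionally against DMSO.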

Read-out in assay [7]: growth arrest and DNA damage 45 (GADD45A), GADD45A (gene 1647)
Nature of the assay: LTEA_HepaRG_GADD45A: Life Technologies and Expression Analysis (LTEA) Assay for growth arrest and DNA damage 45 (GADD45A) using HepaRG (AID 2283458). In outline: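 Differentiated HepaRG cells were exposed in duplicate for 48 h in serum-free induction medium to 8-point half-log concentrations up to 100 uM in 0.5% DMSO. GADD45A mRNA was measured by TaqMan qRT-PCR, normalized to ACTB, GAPDH and POLR2A, with bidirectional fitting versus DMSO.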

Read-out in assay [8]: Forkhead box O3 (FOXO3), FOXO3 (gene 2309)
Briefly: LTEA_HepaRG_FOXO3: Life Technologies and Expression Analysis (LTEA) Assay for Forkhead box O3 (FOXO3) using HepaRG (AID 2283459). The gist of the method: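 Differentiated human HepaRG cells in serum-free induction medium were exposed in duplicate for 48 h to eight half-log concentrations up to 100 uM in 0.5% DMSO. FOXO3 mRNA was quantified by qRT-PCR, normalized to ACTB, GAPDH and POLR2A, with bidirectional fitting versus DMSO.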

Read-out in assay [9]: ABC Transporter (ABCB1), ABCB1 (gene 5243)
Briefly: LTEA_HepaRG_ABCB1: Life Technologies and Expression Analysis (LTEA) Assay for ABC Transporter (ABCB1) using HepaRG (AID 2283460). The gist of the method: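 Differentiated human HepaRG cells, plated 48 h then switched to serum-free induction medium, were exposed in duplicate to eight half-log concentrations up to 100 uM in 0.5% DMSO for 48 h. ABCB1 mRNA was measured by TaqMan qRT-PCR, normalized to ACTB/GAPDH/POLR2A.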

Read-out in assay [10]: ABC Transporter (ABCC3), ABCC3 (gene 8714)
Briefly: LTEA_HepaRG_ABCC3: Life Technologies and Expression Analysis (LTEA) Assay for ABC Transporter (ABCC3) using HepaRG (AID 2283462). The gist of the method: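 Differentiated human HepaRG cells exposed 48 h in serum-free induction medium, 0.5% DMSO vehicle, 8-point half-log series to 100 uM in duplicate. ABCC3 mRNA by qRT-PCR, normalised to ACTB, GAPDH, POLR2A; bidirectional fit vs DMSO.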

Read-out in assay [11]: ABC Transporter (ABCB11), ABCB11 (gene 8647)
Briefly: LTEA_HepaRG_ABCB11: Life Technologies and Expression Analysis (LTEA) Assay for ABC Transporter (ABCB11) using HepaRG (AID 2283463). In outline:
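Differentiated human HepaRG cells were exposed for 48 h in serum-free induction medium to eight half-log concentrations up to 100 uM in 0.5% DMSO. ABCB11 mRNA was quantified by qRT-PCR, normalized to ACTB, GAPDH and POLR2A, and fitted bidirectionally versus DMSO.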

Read-out in assay [12]: ABC Transporter (ABCC2), ABCC2 (gene 1244)
Nature of the assay: LTEA_HepaRG_ABCC2: Life Technologies and Expression Analysis (LTEA) Assay for ABC Transporter (ABCC2) using HepaRG (AID 2283464). In outline: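 Differentiated HepaRG cells in serum-free induction medium exposed 48 h to eight half-log concentrations up to 100 uM, 0.5% DMSO, in duplicate. ABCC2 mRNA measured by qRT-PCR (TaqMan, Fluidigm), normalized to ACTB, GAPDH and POLR2A. Fitted in both directions against DMSO.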

Read-out in assay [13]: Broad substrate specificity ATP-binding cassette transporter ABCG2 (Homo sapiens) (UniProt Q9UNQ0)
Briefly: LTEA_HepaRG_ABCG2: Life Technologies and Expression Analysis (LTEA) Assay for ABC Transporter (ABCG2) using HepaRG (AID 2283465). In outline:
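Differentiated HepaRG cells in serum-free induction medium were exposed for 48 h, in duplicate, to eight half-log concentrations up to 100 uM in 0.5% DMSO. ABCG2 mRNA was measured by TaqMan qRT-PCR, normalized to ACTB, GAPDH and POLR2A, and fitted bidirectionally versus DMSO.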

Read-out in assay [14]: ATP-citrate lyase (ACLY), ACLY (gene 47)
Briefly: LTEA_HepaRG_ACLY: Life Technologies and Expression Analysis (LTEA) Assay for ATP-citrate lyase (ACLY) using HepaRG (AID 2283466). In outline:
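Differentiated human HepaRG cells in serum-free induction medium exposed 48 h, in duplicate, to eight half-log concentrations from 100 uM top in 0.5% DMSO; ACLY mRNA measured by qRT-PCR, normalized to ACTB, GAPDH, POLR2A, fitted bidirectionally versus DMSO.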

Read-out in assay [15]: Alkaline Phosphatase, Placental (ALPP) gene, ALPP (gene 250)
Briefly: LTEA_HepaRG_ALPP: Life Technologies and Expression Analysis (LTEA) Assay for Alkaline Phosphatase, Placental (ALPP) gene using HepaRG (AID 2283468). In outline:
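HepaRG cells plated 48 h, then exposed in duplicate for 48 h in serum-free induction medium to 8-point half-log series from 100 uM in 0.5% DMSO. ALPP mRNA by TaqMan qRT-PCR, normalized to ACTB/GAPDH/POLR2A; bidirectional fit versus DMSO.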

Read-out in assay [16]: Peroxisomal acyl-coenzyme A oxidase 1 (ACOX1) gene, ACOX1 (gene 51)
Nature of the assay: LTEA_HepaRG_ACOX1: Life Technologies and Expression Analysis (LTEA) Assay for Peroxisomal acyl-coenzyme A oxidase 1 (ACOX1) gene using HepaRG (AID 2283467). The gist of the method: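 Differentiated human HepaRG cells were exposed in duplicate for 48 h in serum-free induction medium to eight half-log concentrations up to 100 uM in 0.5% DMSO. ACOX1 mRNA was then quantified by TaqMan qRT-PCR, normalized to ACTB, GAPDH and POLR2A.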

Read-out in assay [17]: Bcl-2 (BAD) gene, BAD (gene 572)
Nature of the assay: LTEA_HepaRG_BAD: Life Technologies and Expression Analysis (LTEA) Assay for Bcl-2 (BAD) gene using HepaRG (AID 2283469). In outline: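 Differentiated human HepaRG cells in serum-free induction medium were exposed in duplicate for 48 h to eight concentrations (top 100 uM, half-log steps, 0.5% DMSO). BAD mRNA was quantified by qRT-PCR normalised to ACTB, GAPDH and POLR2A, with bidirectional fitting versus DMSO.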

Read-out in assay [18]: catalase (CAT), CAT (gene 847)
Briefly: LTEA_HepaRG_CAT: Life Technologies and Expression Analysis (LTEA) Assay for catalase (CAT) using HepaRG (AID 2283452). The gist of the method: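 Differentiated HepaRG cells in serum-free induction medium were dosed 48 h in duplicate, eight half-log concentrations from 100 uM in 0.5% DMSO. Transcript measured by TaqMan qRT-PCR, normalised to ACTB/GAPDH/POLR2A, fitted bidirectionally against DMSO.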

Read-out in assay [19]: growth arrest and DNA damage 45 (GADD45B), GADD45B (gene 4616)
Nature of the assay: LTEA_HepaRG_GADD45B: Life Technologies and Expression Analysis (LTEA) Assay for growth arrest and DNA damage 45 (GADD45B) using HepaRG (AID 2283461). In outline:
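Differentiated human HepaRG cells in serum-free induction medium exposed 48 h in duplicate to eight concentrations, top 100 uM, half-log steps, 0.5% DMSO. GADD45B mRNA by TaqMan qRT-PCR, normalized to ACTB, GAPDH, POLR2A; bidirectional fit versus DMSO.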

Chain of Broad substrate specificity ATP-binding cassette transporter ABCG2 (Homo sapiens) (Q9UNQ0 whole entry, looked up): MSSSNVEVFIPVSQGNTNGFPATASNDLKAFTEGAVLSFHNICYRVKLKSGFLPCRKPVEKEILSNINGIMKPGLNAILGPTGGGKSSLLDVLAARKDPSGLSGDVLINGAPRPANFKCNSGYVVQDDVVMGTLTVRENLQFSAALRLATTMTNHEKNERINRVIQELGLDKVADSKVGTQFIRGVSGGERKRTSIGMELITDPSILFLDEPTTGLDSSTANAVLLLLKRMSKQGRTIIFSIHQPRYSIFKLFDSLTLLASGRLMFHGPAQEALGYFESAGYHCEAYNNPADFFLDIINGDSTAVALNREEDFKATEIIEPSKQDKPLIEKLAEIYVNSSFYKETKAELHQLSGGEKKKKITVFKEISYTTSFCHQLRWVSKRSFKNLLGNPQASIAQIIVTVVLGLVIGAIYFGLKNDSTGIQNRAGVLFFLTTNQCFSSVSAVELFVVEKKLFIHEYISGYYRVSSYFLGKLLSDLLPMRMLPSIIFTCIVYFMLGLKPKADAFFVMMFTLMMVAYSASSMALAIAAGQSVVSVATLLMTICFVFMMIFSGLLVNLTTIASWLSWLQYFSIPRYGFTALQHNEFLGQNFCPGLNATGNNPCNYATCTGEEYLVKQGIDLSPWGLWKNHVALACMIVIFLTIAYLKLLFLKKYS

With `CC(=O)O`, the compound was called inactive in assay [1], in assay [2], in [3], in [5], in assay [6] and in [7]. Also, the outcome in assay [8], in assay [9], in [10], in assay [11], in [12] and in assay [13] was inactive. Moreover, the compound was classed as inactive in assay [14] and in assay [15]. The AC50 in assay [4] is 72.2 µM (active).
For the compound `CCCCC(CC)COP(=O)(OCC(CC)CCCC)OCC(CC)CCCC` (centres undefined), the outcome in [1], in assay [2], in assay [3], in assay [5], in [6] and in assay [7] was inactive. The compound was classed as inactive in assay [8], in [10], in [11], in assay [12], in assay [13] and in [14]. The call in assay [16] and in assay [17] was inactive. Further, the values for the AC50 in assay [4] and in assay [9] were 25.6 µM (active) and 8.5 µM (active), respectively.
For `O=C1NC(=O)C(c2ccccc2)(c2ccccc2)N1`, the outcome in assay [2], in assay [18], in assay [3], in [5], in assay [6] and in assay [7] was inactive. Further, the call in assay [8], in assay [9], in assay [19], in assay [10], in assay [11] and in assay [13] was inactive. Besides, the result in assay [14], in assay [16] and in [17] was inactive. Moreover, the concentration at half-maximal activity (AC50) in assay [4] is 65.1 µM (active); in assay [12] it was 50 µM (active).
For the compound `CCCCC(CC)CO` (centres undefined), the call in [2], in assay [18], in assay [3], in [5], in assay [6] and in assay [7] was inactive. Besides, the call in assay [8], in [9], in assay [19], in [10], in assay [11] and in assay [12] was inactive. Moreover, the compound was called inactive in [13], in assay [14] and in [15]. In addition, the concentration at half-maximal activity (AC50) in assay [4] is 39.1 µM (active).
